Reference: PubChem BioAssay (EPA / NIEHS)
The source made the active and inactive calls. Rule for the calls: active = hit-call score of the fitted dose curve at least 0.9, where 1 is the maximum; inactive = score below 0.9.

Test system: not listed separately
Assay: ATG_GLI_CIS: Attagene CIS-FACTORIAL HepG2 Assay for human Zinc Finger Protein GLI1 (AID 2282945)
Conditions: HepG2, Attagene cis-factorial reporter mRNA, GLI element; actives raise or lower the signal
Method in brief: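 Transiently transfected HepG2 cells report endogenous transcription factor activity via cis-element-driven reporter units. After 24 h compound exposure, reporter mRNA was measured by RT-PCR with capillary electrophoresis; bidirectional fitting against DMSO baseline.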

Compound | AC50 | outcome
CCCCCCCCCCCC#N | 163 µM (active) | 
O=C(NC(=O)c1c(F)cccc1F)Nc1ccc(Oc2ccc(C(F)(F)F)cc2Cl)cc1F |  | inactive
CC1CCCC1.[C-]#[O+].[C-]#[O+].[C-]#[O+].[Mn] |  | inactive
CCCCNP(N)(N)=S |  | inactive
CC(=O)C=Cc1ccccc1 |  | inactive
CCC(=O)c1ccc(Cl)cc1 |  | inactive
Nc1ccccc1C(=O)Oc1ccc2ccccc2c1 | 70.9 µM (active) | 
C=CC(=O)OC |  | inactive
N#CCNCC#N |  | inactive
CN(C)N |  | inactive
CN1C[C@H](C(=O)N[C@]2(C)O[C@@]3(O)[C@@H]4CCCN4C(=O)[C@H](Cc4ccccc4)N3C2=O)C=C2c3cccc4[nH]cc(c34)C[C@H]21 |  | inactive
O=[N+]([O-])C=Cc1ccccc1 | 31.2 µM (active) | 
Nc1ccc(Cl)c(Cl)c1 |  | inactive
CCCCOP(=O)(O)OCCCC |  | inactive
O=C(O)CCl |  | inactive
CC(O)CN(CC(C)O)CC(C)O (stereo not drawn) |  | inactive

Compound | AC50 | outcome
Nc1cc(Cl)cc(Cl)c1 |  | inactive
O=[N+]([O-])c1ccc(Cl)cc1 |  | inactive
C=CCO |  | inactive
COC(=O)COc1ccc(Cl)cc1Cl |  | inactive
CC(=O)c1cc2c(cc1C)C(C)(C)C(C)CC2(C)C (stereo not drawn) | 75.5 µM (active) | 
Nc1ccc(-c2ccc(N)c(N)c2)cc1N |  | inactive
c1cc(OCC2CO2)ccc1Cc1ccc(OCC2CO2)cc1 (stereo not drawn) |  | inactive
C=CC(=O)OCCCCOC(=O)C=C |  | inactive
c1ccc2c(c1)CCCC2 |  | inactive
[Cl][Sb]([Cl])[Cl] |  | inactive
COc1ncc(F)c2nc(S(=O)(=O)Nc3c(F)cccc3F)nn12 |  | inactive
C[C@]12CC[C@H]3[C@@H](CC[C@@]45O[C@@H]4C(O)=C(C#N)C[C@]35C)[C@@H]1CC[C@@H]2O |  | inactive
O=[N+]([O-])c1cc([N+](=O)[O-])c2ccccc2c1 |  | inactive
O=C(O)C(Br)Br |  | inactive
C=CC(=O)OCCO |  | inactive
CCCCCCCCCCCCCCCC[N+](C)(C)C |  | inactive

Molecular target: Bile acid receptor (Homo sapiens) (UniProt Q96RI1)
Assay: ATG_IR1_CIS: Attagene CIS-FACTORIAL HepG2 Assay for human Nuclear Receptor Subfamily 1 Group H Member 4 (NR1H4), IR1 submotif (AID 2282946)
Conditions: IR1 reporter transcription, actives raise or lower the signal
Method in brief: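 HepG2 cells transiently transfected with multiple cis-promoter-driven reporter units to measure endogenous transcription factor activity; 24 h exposure. Reporter mRNA read by RT-PCR, FAM labelling, HpaI digestion and capillary electrophoresis. Bidirectional fit versus DMSO.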

Sequence of Bile acid receptor (Homo sapiens) (Q96RI1 whole entry, looked up): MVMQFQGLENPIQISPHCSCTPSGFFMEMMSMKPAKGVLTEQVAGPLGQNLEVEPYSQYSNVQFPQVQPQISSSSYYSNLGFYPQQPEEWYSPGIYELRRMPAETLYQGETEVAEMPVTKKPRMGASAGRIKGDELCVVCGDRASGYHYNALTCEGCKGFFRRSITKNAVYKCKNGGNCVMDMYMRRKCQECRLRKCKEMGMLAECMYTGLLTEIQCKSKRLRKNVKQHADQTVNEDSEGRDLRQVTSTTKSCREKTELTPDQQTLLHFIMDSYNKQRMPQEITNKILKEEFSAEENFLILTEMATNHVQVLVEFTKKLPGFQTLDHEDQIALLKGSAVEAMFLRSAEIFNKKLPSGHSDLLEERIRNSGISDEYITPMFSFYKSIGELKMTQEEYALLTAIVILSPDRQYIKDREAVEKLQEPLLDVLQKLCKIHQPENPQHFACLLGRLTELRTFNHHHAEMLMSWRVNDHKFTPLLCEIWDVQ

Compound | AC50 | outcome
CCCCCCCCCCCC#N | 165 µM (active) | 
O=C(NC(=O)c1c(F)cccc1F)Nc1ccc(Oc2ccc(C(F)(F)F)cc2Cl)cc1F |  | inactive
CCCCNP(N)(N)=S |  | inactive
Nc1ccccc1C(=O)Oc1ccc2ccccc2c1 | 26.1 µM (active) | 
C=CC(=O)OC |  | inactive
CC(C)CCCCCCCOC(=O)c1ccccc1C(=O)OCCCCCCCC(C)C |  | inactive
CN1C[C@H](C(=O)N[C@]2(C)O[C@@]3(O)[C@@H]4CCCN4C(=O)[C@H](Cc4ccccc4)N3C2=O)C=C2c3cccc4[nH]cc(c34)C[C@H]21 |  | inactive
O=[N+]([O-])C=Cc1ccccc1 | 46.8 µM (active) | 
CCCCOP(=O)(O)OCCCC |  | inactive
CC(O)CN(CC(C)O)CC(C)O (stereo not drawn) |  | inactive
Nc1cc(Cl)cc(Cl)c1 |  | inactive
Cc1ccc(C)c2ccccc12 |  | inactive
CC(=O)c1cc2c(cc1C)C(C)(C)C(C)CC2(C)C (stereo not drawn) | 179 µM (active) | 
Nc1ccc(-c2ccc(N)c(N)c2)cc1N |  | inactive
c1cc(OCC2CO2)ccc1Cc1ccc(OCC2CO2)cc1 (stereo not drawn) | 37.4 µM (active) | 
C=CC(=O)OCCCCOC(=O)C=C | 65.8 µM (active) | 
c1ccc2c(c1)CCCC2 |  | inactive
O=C(O)C(Br)Br |  | inactive

Test system: not listed separately
Assay: ATG_GRE_CIS: Attagene CIS-FACTORIAL HepG2 Assay for human Glucocorticoid Response Elements (GRE) (AID 2282947)
Conditions: HepG2 GRE cis-reporter, Attagene multiplex mRNA; actives raise or lower the signal
Method in brief: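 Transiently transfected HepG2 cells carrying GRE cis-reporter units (endogenous TF activity) dosed 24 h; reporter mRNA quantified by RT-PCR, 6-FAM labelling, HpaI digestion and capillary electrophoresis. Bidirectional fit versus DMSO baseline.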

Compound | outcome | AC50
CCCCCCCCCCCC#N | inactive | 
CC1CCCC1.[C-]#[O+].[C-]#[O+].[C-]#[O+].[Mn] | inactive | 
CCCCNP(N)(N)=S | inactive | 
CC(=O)C=Cc1ccccc1 | inactive | 
CCC(=O)c1ccc(Cl)cc1 | inactive | 
Nc1ccccc1C(=O)Oc1ccc2ccccc2c1 | inactive | 
CC(C)CCCCCCCOC(=O)c1ccccc1C(=O)OCCCCCCCC(C)C | inactive | 
CN(C)N | inactive | 
CN1C[C@H](C(=O)N[C@]2(C)O[C@@]3(O)[C@@H]4CCCN4C(=O)[C@H](Cc4ccccc4)N3C2=O)C=C2c3cccc4[nH]cc(c34)C[C@H]21 | inactive | 
O=[N+]([O-])C=Cc1ccccc1 | inactive | 
CCCCOP(=O)(O)OCCCC | inactive | 
O=C(O)CCl | inactive | 
CC(O)CN(CC(C)O)CC(C)O (stereo not drawn) | inactive | 
O=[N+]([O-])c1ccc(Cl)cc1 | inactive | 
C=CCO | inactive | 
[CH3][Sn]([Cl])([Cl])[Cl] | inactive | 
c1cc(OCC2CO2)ccc1Cc1ccc(OCC2CO2)cc1 (stereo not drawn) | inactive | 
C=CC(=O)OCCCCOC(=O)C=C |  | 70.5 µM (active)
c1ccc2c(c1)CCCC2 | inactive | 
CCOC(=O)C1OC1(C)c1ccccc1 (stereo not drawn) | inactive | 
[Cl][Sb]([Cl])[Cl] | inactive | 
COc1ncc(F)c2nc(S(=O)(=O)Nc3c(F)cccc3F)nn12 | inactive | 
O=[N+]([O-])c1cc([N+](=O)[O-])c2ccccc2c1 | inactive | 
O=C(O)C(Br)Br | inactive | 
C=CC(=O)OCCO | inactive | 
CCCCCCCCCCCCCCCC[N+](C)(C)C |  | 48.5 µM (active)

Test system: not listed separately
Assay: ATG_ISRE_CIS: Attagene CIS-FACTORIAL HepG2 Assay for human Interferon Regulatory Factor 1 (IRF1) binding to an Interferon-Stimulated Response Element (ISRE) (AID 2282948)
Conditions: HepG2 ISRE cis-reporter (Attagene), mRNA transcription readout; actives raise or lower the signal
Method in brief: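 Quantitation relies on labelled RT-PCR fragments separated by capillary electrophoresis. Human HepG2 cells bearing cis-promoter reporter constructs were treated 24 h; DMSO served as baseline for bidirectional fitting.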

Compound | outcome | AC50
CCCCCCCCCCCC#N | inactive | 
O=C(NC(=O)c1c(F)cccc1F)Nc1ccc(Oc2ccc(C(F)(F)F)cc2Cl)cc1F |  | 26.3 µM (active)
CC1CCCC1.[C-]#[O+].[C-]#[O+].[C-]#[O+].[Mn] |  | 35.2 µM (active)
CCCCNP(N)(N)=S | inactive | 
CC(=O)C=Cc1ccccc1 |  | 81.1 µM (active)
CCC(=O)c1ccc(Cl)cc1 | inactive | 
Nc1ccccc1C(=O)Oc1ccc2ccccc2c1 | inactive | 
C=CC(=O)OC | inactive | 
CC(C)CCCCCCCOC(=O)c1ccccc1C(=O)OCCCCCCCC(C)C | inactive | 
N#CCNCC#N | inactive | 
CN(C)N | inactive | 
CN1C[C@H](C(=O)N[C@]2(C)O[C@@]3(O)[C@@H]4CCCN4C(=O)[C@H](Cc4ccccc4)N3C2=O)C=C2c3cccc4[nH]cc(c34)C[C@H]21 | inactive | 
O=[N+]([O-])C=Cc1ccccc1 |  | 27.6 µM (active)
Nc1ccc(Cl)c(Cl)c1 |  | 135 µM (active)
CCCCOP(=O)(O)OCCCC | inactive | 
O=C(O)CCl | inactive | 
CC(O)CN(CC(C)O)CC(C)O (stereo not drawn) | inactive | 
Nc1cc(Cl)cc(Cl)c1 | inactive | 
O=[N+]([O-])c1ccc(Cl)cc1 | inactive | 

Compound | outcome | AC50
Cc1ccc(C)c2ccccc12 | inactive | 
C=CCO | inactive | 
COC(=O)COc1ccc(Cl)cc1Cl | inactive | 
[CH3][Sn]([Cl])([Cl])[Cl] | inactive | 
CC(=O)c1cc2c(cc1C)C(C)(C)C(C)CC2(C)C (stereo not drawn) | inactive | 
Nc1ccc(-c2ccc(N)c(N)c2)cc1N | inactive | 
c1cc(OCC2CO2)ccc1Cc1ccc(OCC2CO2)cc1 (stereo not drawn) |  | 49.1 µM (active)
C=CC(=O)OCCCCOC(=O)C=C |  | 54.1 µM (active)
c1ccc2c(c1)CCCC2 | inactive | 
CCOC(=O)C1OC1(C)c1ccccc1 (stereo not drawn) | inactive | 
[Cl][Sb]([Cl])[Cl] | inactive | 
COc1ncc(F)c2nc(S(=O)(=O)Nc3c(F)cccc3F)nn12 | inactive | 
CC(C)[C@@H](C(=O)O[C@@H](C#N)c1cccc(Oc2ccccc2)c1)c1ccc(Cl)cc1 | inactive | 
C[C@]12CC[C@H]3[C@@H](CC[C@@]45O[C@@H]4C(O)=C(C#N)C[C@]35C)[C@@H]1CC[C@@H]2O |  | 100 µM (active)
O=[N+]([O-])c1cc([N+](=O)[O-])c2ccccc2c1 | inactive | 
O=C(O)C(Br)Br | inactive | 
C=CC(=O)OCCO | inactive | 
CCCCCCCCCCCCCCCC[N+](C)(C)C |  | 27.4 µM (active)
